These results are taken from PubChem BioAssay (NCI).

Test [1] is described as follows: NCI Yeast Anticancer Drug Screen. Data for the rad50 strain (AID 155).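 Further: 0% = growth of vehicle-only cultures of the same strain.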 As to conditions: S. cerevisiae rad50 strain growth inhibition; at 50.0 µM; active compounds read high. The essentials:
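Growth of the mutant yeast was measured after compound exposure and referenced to vehicle-treated cultures.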

Test [2] is described as follows: NCI Yeast Anticancer Drug Screen. Data for the mec2-1 strain (AID 157). As to conditions: S. cerevisiae mec2-1 strain, at 50.0 µM, active compounds read high. The procedure, abridged:
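Strain: mec2-1 (DNA repair/cell cycle alteration). Compound exposure, then growth measured; inhibition expressed relative to vehicle.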

A short description of test [3]: NCI Yeast Anticancer Drug Screen. Data for the sgs1 mgt1 strain (AID 161).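 Further: 0% = growth of cultures given vehicle only.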 As to conditions: S. cerevisiae sgs1 mgt1 strain, at 50.0 µM, active compounds read high. The procedure, abridged: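 Test agents were incubated with a DNA-repair-mutant yeast strain. Growth was then read and compared against vehicle-treated controls.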
Test [4] in a line: NCI Yeast Anticancer Drug Screen. Data for the cln2 rad14 strain (AID 165).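 Further: 0% = growth equal to vehicle treated cultures.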 As to conditions: S. cerevisiae cln2 rad14 strain, at 50.0 µM, active compounds read high. The essentials:
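Compounds are applied to the cln2 rad14 yeast strain, and growth is then compared with that of vehicle-treated cultures to give inhibition.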

Test [5] can be described thus: NCI Yeast Anticancer Drug Screen. Data for the bub3 strain (AID 167). As to conditions: S. cerevisiae bub3 mutant strain, at 50.0 µM, active compounds read high. The procedure, abridged: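 Whole-cell yeast assay. The mutant strain was incubated with compounds, and growth inhibition was determined by comparison with vehicle-treated cells.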
The nature of test [6]: NCI Yeast Anticancer Drug Screen. Data for the mlh1 rad18 strain (AID 175). The note with it: S. cerevisiae mlh1 rad18 strain growth inhibition; at 50.0 µM; active compounds read high. The procedure, abridged:
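Read-out is yeast growth inhibition, calculated against vehicle-only controls. The compound was applied to a strain engineered with DNA damage repair alterations.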

Compounds without any hit were thinned out: in the full panel of roughly 79,000, 15% have a hit. Unmarked numbers belong to inactive results. Active and inactive are the calls of the source. No stated cut-off is given here; in the data, active means growth inhibition above about 70%; inactive means the rest. Where a SMILES comes first, the peptide text is derived from it. [ ]: non-standard residue; d: D form. The star is where a group is joined. ξ: configuration not given here. Tos = Cc1ccc(S(=O)(=O)*)cc1; ξY = NC(Cc1ccc(O)cc1)C(=O)O

Turning to `CC[N+]1(C)CCOCC1`, the growth inhibition in test [1] is -13.7%; in test [2], 3.35%; in test [3], -8.65%; in test [4] it was -21.9%; in test [5], -5.2%; in test [6] it was -8.15%.
For the compound `CC(C)CCCC(C)C1CCC2C3=CCC4CC(=O)CCC4(C)C3CCC21C` (stereo not given), the growth inhibition in test [1] was 30.9%; in test [2] it was -10.9%; in test [3], 4.65%; in test [4], 4.35%; in test [5], -1.2%; in test [6], 4.5%.
Consider `O=C(O)c1ccc(NC(NC(=O)C(C(F)(F)F)C(F)(F)F)(C(F)(F)F)C(F)(F)F)cc1`, for which the growth inhibition in test [1] was 20.2%; in test [2], 14.4%; in test [3], 8.9%; in test [4] it was 1.2%; in test [5], 11.2%; in test [6], 14.4%.
In the case of `C[C@]12CC[C@@H]3c4cc(C=O)c(OCc5ccccc5)cc4CC[C@H]3[C@@H]1CCC2OCc1ccccc1` (stereo not given in full), the growth inhibition in test [1] is 12.4%; in test [2] it was -8.15%; in test [3], 0.45%; in test [4], 2.9%; in test [5] it was -2.65%; in test [6] it was -0.95%.
`CCCCCCCCCCCCCCCCCCN(C)C`: the growth inhibition is 54% in test [1]; 23.1% in test [2]; 13.8% in test [3]; -64.9% in test [4]; 46.7% in test [5]; 25.9% in test [6].
For the compound `CCOC(=O)c1ccc(CSc2ccccc2C(=O)OCC)cc1`, the growth inhibition in test [1] is -10.3%; in test [2], -13.1%; in test [3], 9.95%; in test [4], -60.1%; in test [5], -17.1%; in test [6], -43.2%.
As for `COC(=O)/C=C1/CC[C@H]2[C@@H]3CCC4=CC(=O)CC[C@]4(C)[C@H]3C(=O)C[C@]12C`, the growth inhibition in test [1] was 42.5%; in test [2], 6.35%; in test [3], 14.3%; in test [4] it was -28%; in test [5], 14.2%; in test [6] it was 33.2%.
As for `NCC=C1C2CC3CC(C2)CC1C3`, the growth inhibition in test [1] was 1.9%; in test [2], -7.25%; in test [3], 1.4%; in test [4], -26.4%; in test [5] it was -13.7%; in test [6] it was 12.6%.
Regarding `Cc1ccc(C(=O)NNC(=O)c2ccc3ccccc3c2)cc1`, the growth inhibition in test [1] was -15.4%; in test [2], -19.4%; in test [3], 7%; in test [4], 10.2%; in test [5] it was -16.6%; in test [6], -12.9%.
As for `Cc1cc(=O)oc2cc(OCc3ccccc3)cc(O)c12`, the growth inhibition in test [1] was 22.8%; in test [2], 4.2%; in test [3], 21.8%; in test [4], -3.3%; in test [5], 6.45%; in test [6], 12.8%.
Turning to `CON(C)c1nc(N(C)C)nc(N(C)C)n1`, the growth inhibition in test [1] is -1.65%; in test [2], 11.6%; in test [3], -6.25%; in test [4], 3.7%; in test [5], 1.8%; in test [6], 0.9%.
Turning to `CN(CC(=O)c1ccc(Cl)cc1)Cc1ccccc1`, the growth inhibition in test [1] is -1.45%; in test [2], -8.8%; in test [3], 3.4%; in test [4], -25.3%; in test [5], 0.9%; in test [6], -3.5%.
Turning to `Nc1ccccc1/C=C(\C(=O)O)c1ccccc1`, the growth inhibition in test [1] was -19.9%; in test [2] it was -4.45%; in test [3], 14.8%; in test [4] it was 12.4%; in test [5], -0.6%; in test [6] it was 11.4%.
Take `CN(C)Cc1ccccc1COC(=O)/C=C/c1ccccc1`: the growth inhibition is 11.3% in test [1]; 7.5% in test [2]; 8.8% in test [3]; 10.1% in test [4]; 7.4% in test [5]; 8.95% in test [6].
As for `Nc1ccc(SCCC(=O)O)cc1`, the growth inhibition was 18.9% in test [1]; 0.7% in test [2]; -0.25% in test [3]; 2.1% in test [4]; 5.95% in test [5]; -13.3% in test [6].
Consider `Cc1[nH]c2ccccc2c1C(CC(=O)O)c1ccccc1` (stereo not given), for which the growth inhibition in test [1] is 13.6%; in test [2], -1.4%; in test [3], -12.8%; in test [4] it was -4.85%; in test [5], -4.55%; in test [6], -4.4%.
For `Cc1ccc(S(=O)(=O)NCCC(Cl)(Cl)Cl)cc1`, the growth inhibition in test [1] is 21.6%; in test [2], 6.8%; in test [3], 1.05%; in test [4], 1.2%; in test [5] it was 38%; in test [6], 27.7%.
Take `COC(=O)C(Cc1ccc(O)cc1)NC(=O)CNS(=O)(=O)c1ccc(C)cc1` (stereo not drawn) (Tos-Gly-[ξY]-OMe): the growth inhibition is 35.8% in test [1]; -4.1% in test [2]; 19.9% in test [3]; 10.9% in test [4]; -1.2% in test [5]; 8.4% in test [6].
With `CCCC(=O)Nc1cn(COC)c(C(=O)N2C[C@H]3C[C@@]34C2=CC(=O)c2[nH]cc(C)c24)n1`, the growth inhibition was 49.9% in test [1]; 22.1% in test [2]; 56% in test [3]; 19.9% in test [4]; 40.8% in test [5]; 58.8% in test [6].
With `N#CCCC1C(C#N)C2CC1C1C3C=CC(C3)C21` (stereo not given), the growth inhibition in test [1] was 9.1%; in test [2] it was 11.2%; in test [3] it was 30.5%; in test [4], 28.5%; in test [5] it was -4.5%; in test [6] it was 26.2%.
On to `O=C(O)c1ccc(N=Nc2ccccc2)cc1`, for which the growth inhibition in test [1] is -4.4%; in test [2] it was 14.9%; in test [3], 20.9%; in test [4] it was 0.3%; in test [5], -5.1%; in test [6], 2.75%.
With `CC(=O)Nc1cc(Cl)ccc1SC1OC(COC(C)=O)C(OC(C)=O)C(OC(C)=O)C1OC(C)=O` (stereo not given), the growth inhibition in test [1] was -10.6%; in test [2] it was -7.15%; in test [3], 17.9%; in test [4], -44.2%; in test [5], 4.6%; in test [6], -2.8%.
Regarding `COc1ccc2c(c1)C1(C)CCCC(C)(C(N)=O)C1CC2` (stereo not given), the growth inhibition was 0.1% in test [1]; -15.8% in test [2]; -8.05% in test [3]; 8.95% in test [4]; -12.2% in test [5]; -24.7% in test [6].
Consider `C/C(=N/NC(N)=O)C(=O)O`, for which the growth inhibition in test [1] is -0.15%; in test [2] it was 10.7%; in test [3] it was 2.5%; in test [4] it was -48.4%; in test [5], -2.95%; in test [6], 13.7%.
Turning to `CCCCCCCCCCCCCCCCC1=CC(=O)C=C(OC)C1=O`, the growth inhibition is 13.4% in test [1]; 1.45% in test [2]; 23.4% in test [3]; -36% in test [4]; -0.15% in test [5]; 15.6% in test [6].
On to `COC1=C(C#N)C(c2ccccc2)CC(N)=N1` (stereo not given), for which the growth inhibition was 1.55% in test [1]; -11.1% in test [2]; -10.1% in test [3]; 2.1% in test [4]; -1% in test [5]; 20.4% in test [6].
In the case of `O=c1nc(NCCc2c[nH]c3ccccc23)ccn1C1OC(CO)C(O)C1O` (stereo not given), the growth inhibition in test [1] was 19.1%; in test [2], 4.5%; in test [3], 2.35%; in test [4], 15.1%; in test [5] it was -1.45%; in test [6], 7.25%.
Turning to `CCOc1ccccc1NC(=O)Nc1cccc2ccccc12`, the growth inhibition is -3.5% in test [1]; 3.75% in test [2]; 3.65% in test [3]; -22.3% in test [4]; -6.8% in test [5]; -15.4% in test [6].
For the compound `N/N=C(/c1ccc(Cl)cc1)N1CCOCC1`, the growth inhibition is 15.4% in test [1]; 1.1% in test [2]; 3.8% in test [3]; -8.6% in test [4]; -18% in test [5]; 5.35% in test [6].
As to `Cc1cc(O)c(/C=N/C(=O)NN)c(=O)o1`, the growth inhibition in test [1] was -40.6%; in test [2] it was -11.1%; in test [3] it was -20.1%; in test [4], -22.4%; in test [5], -22.5%; in test [6] it was -42.5%.
Consider `CSc1nc(N)cc(Cl)n1`, for which the growth inhibition in test [1] was 7.75%; in test [2] it was -25.5%; in test [3], -12.4%; in test [4] it was 5.85%; in test [5] it was -1.9%; in test [6], -9.7%.
Turning to `O=C(c1ccc(Cl)cc1)N(C(=S)N1CCN(c2ccccc2)CC1)C1CCCCC1`, the growth inhibition is 7.95% in test [1]; -11.3% in test [2]; -19.5% in test [3]; 22.7% in test [4]; -21% in test [5]; -4.05% in test [6].
Consider `C=C(Cl)/C(=C\Cl)CCC(Cl)C(C)C` (stereo not given) (tested in a mixture with another compound), for which the growth inhibition in test [1] is 68.5%; in test [2], 78% (active); in test [3] it was 91% (active); in test [4], 72% (active); in test [5], 90.8% (active); in test [6], 89.3% (active).
With `O=C(COc1ccccc1)Nc1cccc2ccccc12`, the growth inhibition in test [1] was 4.5%; in test [2], 24.5%; in test [3] it was 6.6%; in test [4], -3.7%; in test [5] it was 10.4%; in test [6] it was 29.2%.
`Nc1ccn(C2CC3OCC3O2)c(=O)n1` (stereo not given): the growth inhibition in test [1] is -13.2%; in test [2] it was 24.9%; in test [3], -1.25%; in test [4], -5.7%; in test [5] it was 0.95%; in test [6] it was 0.65%.
